MBNL1-CUG inh = inhibitors of human MBNL1 binding to CUG repeat RNA. Q9NR56. TR-FRET MBNL1-His/biotin-(CUG)12 binding, 665/545 ratio. Potency, µM (doses to about 57.5 µM), for the others: at the top dose activity change, negative = inhibition, most hits filed as inhibitors. 280,000 tested, 0.036% active. AID 2675; active means well fitted inhibition curve with a large enough effect in the signal ratio, with a control signal flat, not every such curve was filed as active; inconclusive means small, poorly fitted or top-dose-only effect, or effect the other way, or a change in a side signal; inactive means no such curve, though single readings can be large or run the other way; the % refers to the signal ratio; further: potency means the concentration at half of the fitted maximal effect
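Ratiometric TR-FRET (665 over 545 nm, excitation 340 nm) tracks disruption of MBNL1-His/biotin-(CUG)12 complex after 60 min at room temperature, with compounds at 92 nM to 58 uM final.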
CtBP-E1A inh = blocks the CtBP interaction with E1A; activity change, % (test concentration not listed); 340,000 tested, 0.49% active; AlphaScreen GST-E1A/His-CtBP binding, 1536-well; active compounds read low; AID 651724
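Protein mix (5X: 125 nM each GST-E1A, His-CtBP) was incubated with pinned compound 2 h at 37 deg C in dark, in 50 mM Tris pH 8.0 buffer with 300 mM NaCl. Glutathione donor and nickel acceptor beads followed; AlphaScreen signal read after 1 h.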
PKM2 activator = PKM2 (human) enzyme activation; purified PKM2, Kinase-Glo ATP luminescence, activation; response scale: 0% is enzyme alone, no compound; 260,000 tested, 0.34% active; P14618; Potency, µM (top dose mostly 57.5 µM), for the others: at the top dose activation, actives largely listed as activators; active means well fitted activation curve with a large enough effect; inconclusive means small, poorly fitted or top-dose-only effect; inactive means no such curve, though single readings can be large or run the other way; further: potency means the concentration at half of the fitted maximal effect; nearly all actives have a fitted effect of over 55% in size
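Purified hPK-M2 (>95%) run at intermediate activity with 0.1 mM ADP and 0.5 mM PEP in 50 mM imidazole pH 7.2, KCl, MgCl2; 1 h room temperature. ATP formed read by Kinase-Glo luminescence; normalized to uninhibited and no-enzyme controls.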
Six1-Eya2 blk = inhibitors of human Six1/Eya2 interaction. Q15475+O00167. AlphaScreen GST-Six1/His-Eya2 binding, biochemical; active compounds read low. activity change, % (concentration not given with the values). 360,000 tested, 0.56% active
Target sequence (O00167 whole entry, looked up): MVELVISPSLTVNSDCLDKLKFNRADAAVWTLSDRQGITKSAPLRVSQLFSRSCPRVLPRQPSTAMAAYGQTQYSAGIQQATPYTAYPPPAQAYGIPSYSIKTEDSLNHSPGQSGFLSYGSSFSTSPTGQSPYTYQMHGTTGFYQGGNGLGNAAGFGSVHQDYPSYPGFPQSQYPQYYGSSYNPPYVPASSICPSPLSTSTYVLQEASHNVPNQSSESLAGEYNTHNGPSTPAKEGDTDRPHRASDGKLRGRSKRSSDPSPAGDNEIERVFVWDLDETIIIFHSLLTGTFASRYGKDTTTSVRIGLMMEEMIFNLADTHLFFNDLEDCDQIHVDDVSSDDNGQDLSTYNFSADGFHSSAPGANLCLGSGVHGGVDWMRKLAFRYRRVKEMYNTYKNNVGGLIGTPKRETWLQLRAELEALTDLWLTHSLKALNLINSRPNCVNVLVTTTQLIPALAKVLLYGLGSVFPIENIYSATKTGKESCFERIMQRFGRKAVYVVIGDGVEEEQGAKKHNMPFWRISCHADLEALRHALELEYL
Target sequence (Q15475 whole entry, looked up): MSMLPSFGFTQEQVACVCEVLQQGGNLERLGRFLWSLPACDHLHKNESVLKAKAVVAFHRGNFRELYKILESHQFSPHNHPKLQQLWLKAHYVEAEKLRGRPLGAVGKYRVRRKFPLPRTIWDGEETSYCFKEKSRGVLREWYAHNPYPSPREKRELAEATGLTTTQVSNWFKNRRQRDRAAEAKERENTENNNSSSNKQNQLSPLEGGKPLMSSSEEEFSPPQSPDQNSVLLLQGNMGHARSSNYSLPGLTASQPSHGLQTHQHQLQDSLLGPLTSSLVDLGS
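GST-Six1 + His-Eya2 (5X stock: 250/500 nM); Tris pH 8.0, 300 mM NaCl, 0.05% BSA, 0.02% Tween 20; GSH donor/Ni acceptor beads; 1 h 37 °C dark; AlphaScreen readout.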
Active calls of the source: *; ? = inconclusive; . = no result given; [ ] = remark or other dose. This is a sample that favours compounds with a hit; in the whole collection about 0.93% have one here. Unless noted, no stated cut-off is given here; in the data, active means activity change below about -65%; inconclusive means mostly about -30% to -63%; inactive means weaker than that. On the % scale 0 is the no-effect control and ±100 the full control effect.

SMILES | MBNL1-CUG inh | CtBP-E1A inh | PKM2 activator | Six1-Eya2 blk
Nc1ccc(C(=O)Oc2ccc([N+](=O)[O-])cc2)cc1 | 4.0% | . | 39.8µM* | -29.3
Cc1nc(N2CCOCC2)c2nc(-c3ccccc3)n(CCCN(C)C)c2n1 | . | . | -0.9% | .
Cc1ccc(/C=C2/NC(=O)N(Cc3ccc(Br)cc3)C2=O)o1 | 6.2% | 14.2 | 1.58µM* | -3.7
O=C(COc1ccccc1)Nc1nc(-c2ccncc2)cs1 | 1.1% | -24.3 | -1.2% | 3.5
O=C(Nc1nc(-c2ccccn2)cs1)Nc1ccc(F)cc1F | 0.3% | ? | -19.0% | ?
NC(=O)COc1ccccc1/C=C1/SC(=O)N(CC(=O)N2CCc3ccccc3C2)C1=O | ? | -26.2 | 20µM* | -3.6
COc1cccc(/C=N/Nc2ncnc3c2ncn3Cc2ccccc2)c1O | -3.4% | -87.1* | 5.9% | -77.9*
Cc1nc2cc(-c3ccsc3-n3c(C)ccc3C)[nH]n2c(=O)c1Cl | 1.1% | ? | 5.9% | -77.7*
Nc1c(C(=O)O)ccc2c1C(=O)c1ccccc1C2=O | ? | ? | -27.7% | -28.5
COc1ccc(C(Nc2cc(C)ccn2)c2ccc3ccc(C)nc3c2O)cc1 (configuration not stated) | 9.8% | -8.0 | 3.4% | -11.8
Cc1cc2nc(-c3ccc(F)cc3)c(CC(C)(C)C)n2c(C)c1Br | . | -13.8 | . | 26.9
O=C(N/N=C/c1cn(-c2cccs2)nc1-c1ccccc1)c1ccccc1Br | -0.1% | -27.1 | -1.4% | -14.1
O=[N+]([O-])c1cc(F)c2cccnc2c1O | ? | . | ? | -87.9*
CCC12CC1(C(=O)OC)C(=O)N1CCc3c([nH]c4ccccc34)C12 (configuration not stated) | . | 9.1 | . | 2.6
C[C@H](CO)N1C[C@H](C)[C@@H](CN(C)C(=O)Nc2ccccc2)Oc2ncc(-c3ccc(C#N)cc3)cc2C1=O | . | 7.2 | . | 16.0
O=S(=O)(NCCO)c1ccc2c(c1)Cc1cc(S(=O)(=O)NCCO)ccc1-2 | -7.6% | 10.3 | . | 7.8
COc1ccc(-c2noc(CCC(=O)Nc3cccnc3)n2)cc1 | -8.7% | . | . | 0.7
COC(=O)[C@]12CCCCC=C1N(CCc1ccc(OC)c(OC)c1)C(=O)[C@H](CC(=O)NCc1cccs1)C2 | . | -4.2 | . | -6.9
COc1cccc(/C=N/Nc2nnc(C)n2N)c1O | ? | -87.5* | . | -73.3*
CC(=NNC(=S)N1CCCC1)c1ccccn1 | . | -20.3 | . | ?
O=C(Cc1ccc2c(c1)OCCO2)N1CCN(S(=O)(=O)c2cccc(Cl)c2Cl)CC1 | -0.4% | 3.3 | 2.82µM* | -3.6
C/C(=N\NC(=O)c1ccc(Cl)cc1)c1ccccn1 | 28.5% | ? | -6.1% | -89.7*
CCOc1ccccc1N1CCN(Cc2ccco2)CC1 | -5.1% | -11.2 | -8.5% | -14.2
O=C(N/N=C/c1ccc(-c2ccccc2[N+](=O)[O-])o1)c1cncc(Br)c1 | ? | -66.2* | 8.9% | -78.2*
CC(=NNc1nc2ccccc2o1)c1cc2ccccc2cn1 | . | -65.5* | . | -92.7*
SMILES | MBNL1-CUG inh | CtBP-E1A inh | PKM2 activator | Six1-Eya2 blk
COc1ccc(Cn2c(=O)[nH]c3cc(C(=O)N4CCN(c5ccccc5OC)CC4)ccc3c2=O)cc1 | -2.9% | 13.0 | 28.3% | -13.2
CC(=NNc1nc2ccccc2o1)c1ncccn1 | . | -0.2 | . | -89.8*
S=C(c1ccc(-c2ccc(Br)cc2)o1)N1CCCCC1 | 20.5% | -16.8 | 5.7% | -25.6
O=C1c2ccccc2-c2c1cccc2C(=O)N1CCN(C(=O)c2ccco2)CC1 | ? | -1.0 | 15.8µM* | -5.6
O=[N+]([O-])c1cc(CN2CCOCC2)c2cccnc2c1O | 23.3% | -4.4 | -5.4% | -87.6*
CC1OC(CC(=O)O)CC2=C1C(=O)c1c(O)cccc1C2=O (configuration not stated) | . | 1.2 | . | -88.7*
CN[C@H](C)C(=O)NC[C@H]1O[C@@H](n2cc(C)c(=O)[nH]c2=O)C[C@@H]1O | . | -13.6 | . | 41.9
COC(=O)[C@]12CCCCC=C1N(Cc1ccc(Cl)cc1Cl)C(=O)[C@H](CC(=O)N1CCCC1)C2 | . | 1.1 | . | -11.7
CC(=O)Nc1ccc(S(=O)(=O)N2CCN=C2SCc2ccc(C)cc2)cc1 | -0.6% | 1.8 | -1.5% | 5.4
O=[N+]([O-])c1cc(Cl)c(O)c2ncccc12 | -2.1% | -90.7* | ? | -80.3*
Nc1ccc2c(c1Cl)C(=O)c1ccc(N)c(Cl)c1C2=O | ? | . | -10.8% | -77.9*
O=C(Nc1ccc(C(F)(F)F)cc1Cl)c1ccc(Cn2cc(Br)cn2)o1 | 8.9% | -6.0 | 28.2µM* | -2.0
CCN(CC)CCCCn1c(-c2ccccc2)nc2c(N(CCOC)CCOC)nc(C)nc21 | . | . | 3.3% | .
Cc1nn(CCC(=O)N2CCN(S(=O)(=O)c3ccc(Cl)cc3)CC2)c(C)c1C | -2.0% | 5.9 | 22.4µM* | -3.9
CCOc1cc(CNc2ccc3c(c2)OCCO3)cc(Br)c1OCC | 7.6% | ? | 6.3% | -66.6*
COCCN(CCOC)c1nc(C)nc2c1nc(-c1ccccc1)n2CC1CCN(C)CC1 | . | . | -2.0% | .
O=c1oc2ccccc2c(O)c1Cc1cc(Cl)c2cccnc2c1O | 15.9% | ? | 1.3% | -9.2
c1ccc(CSc2ccc(-c3ccccn3)nn2)nc1 | 4.4% | -94.2* | 2.5% | -92.9*
COc1ccc(C(C)(O)c2nc(-c3cccc(O)c3)cs2)cc1 (configuration not stated) | . | -3.2 | . | -3.3
NC(c1ccccc1)c1csc(Nc2ccc(C(=O)c3ccccc3)cc2)n1 (configuration not stated) | . | -6.5 | . | -9.7
CCn1c(=O)n(CC)c2cc(S(=O)(=O)Nc3ccccc3C)c(C)cc21 | -5.4% | -5.8 | ? | 2.2
Cc1ccc(C2CC(c3ccc(NS(C)(=O)=O)cc3)=NN2C(=O)c2ccco2)cc1 (configuration not stated) | ? | -24.0 | ? | -25.4
CN(C)S(=O)(=O)c1cccc(NC(=S)N/N=C/c2cccc(O)c2)c1 | -0.3% | -9.6 | -3.4% | -15.3
O=C1c2ccccc2C(=O)c2c1cccc2N1CCCC1 | ? | -89.2* | 5.9% | -86.9*
Cc1ccc(NC(=O)C(NCc2ccccn2)c2ccccc2)cc1 (configuration not stated) | -4.5% | -20.5 | -2.3% | -18.2
O=C(CSc1n[nH]c(-c2ccccn2)n1)Nc1ccccc1F | 0.5% | 1.0 | . | -92.4*
CC(Cc1ccccc1)C(=O)NCCc1c[nH]c2ccccc12 (configuration not stated) | . | . | 4.2% | .
Cc1ccc(NC(=O)CC2S/C(=N/N=C3/NC(=O)CS3)NC2=O)cc1 (configuration not stated) | -3.8% | -22.6 | -0.2% | -74.9*

From PubChem
